Results as given in the supplement of paper PMC3334620.
In all, about 33,000 sequences were measured (“E-score (-0.5 to 0.5)”: median about -0.032, highest 2% from about 0.36 on). The sample as a whole holds a higher share of the highest values than the screen did.

Biological target: T1, Sko1 (UniProt Q02100)
T1 sequence: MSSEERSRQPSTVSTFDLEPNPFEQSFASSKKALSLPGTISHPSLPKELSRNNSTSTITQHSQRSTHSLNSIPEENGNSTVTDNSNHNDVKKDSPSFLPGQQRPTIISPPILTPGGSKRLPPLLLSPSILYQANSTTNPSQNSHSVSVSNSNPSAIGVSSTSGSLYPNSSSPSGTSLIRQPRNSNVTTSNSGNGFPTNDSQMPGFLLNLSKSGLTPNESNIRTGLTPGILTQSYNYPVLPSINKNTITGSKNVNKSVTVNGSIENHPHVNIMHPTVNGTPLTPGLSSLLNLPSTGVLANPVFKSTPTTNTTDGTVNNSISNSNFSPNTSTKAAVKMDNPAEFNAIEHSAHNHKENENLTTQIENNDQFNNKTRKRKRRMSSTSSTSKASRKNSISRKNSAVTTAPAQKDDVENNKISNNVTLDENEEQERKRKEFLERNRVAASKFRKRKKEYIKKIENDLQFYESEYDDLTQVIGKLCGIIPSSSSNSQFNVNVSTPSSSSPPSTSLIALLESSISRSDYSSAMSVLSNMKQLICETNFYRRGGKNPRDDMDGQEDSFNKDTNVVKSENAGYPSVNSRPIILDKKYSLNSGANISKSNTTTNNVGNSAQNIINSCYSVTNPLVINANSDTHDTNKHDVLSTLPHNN
Assay: PBM E-score (8-mer binding enrichment) (E-score (-0.5 to 0.5)); higher = stronger / more preferred TF binding
Conditions: protein concentration: 200 nM; construct: GST-full length
Method: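 Universal 'all 10-mer' protein binding microarrays (Agilent AMADID 015681) probed with GST-tagged S. cerevisiae TFs (full-length or DBD) made by in vitro transcription/translation (PURExpress), about 100-200 nM. Bound TF was detected with fluorescent anti-GST. Each ungapped 8-mer (which stands for itself and its reverse complement) is scored by the PBM enrichment score (E-score), a modified Wilcoxon-Mann-Whitney statistic from -0.5 to +0.5, computed with the Universal PBM Analysis Suite. Scale: above 0.35 generally sequence-specific binding.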

Sequence	PBM E-score
AGTCACCA	-0.269
AGCTTTGC	-0.179
AATACGCT	0.186
GCGATTAC	0.144
CCGTGATC	-0.255
AGGCAGTA	-0.129
ACATAGGG	-0.181
ACACCTTG	0.00022
GACGTCTA	0.358
CACTATCC	-0.124
GTGACACA	0.145
AGACAGTA	0.0897
ATTTCGAA	0.247
GAACGTTA	0.18
ACTCGAAA	0.0248
CCGCGTCA	0.377
GTGCGTTA	0.259
GCCATCCC	-0.319
ATGCACTG	-0.0475
ACGTCAGG	0.457
GGAAAACC	-0.128
GAAATGGC	0.00268
ACGTAACT	0.459
CTTCCTGC	-0.256
GTAACGAA	0.216

Sequence	PBM E-score
AAGTGACG	0.445
ATGTCGTG	0.239
CCTATGAC	0.308
GGGTGAAC	-0.114
AACACGGC	-0.255
CAGTGACG	0.408
GGGTTGTA	-0.19
CGCATACC	0.0198
GTCGATCA	-0.0654
GGTCGTCA	0.38
ATTACGAG	0.36
ACGACGAA	0.25
TGTCATAA	0.325
AAGTCACG	0.126
AATGCGTG	0.214
CTAACGTA	0.374
CATTGGTC	-0.282
ACGTAAAG	0.461
GACGTCAA	0.47
AAGTTCCA	-0.0591
AAATGACG	0.481
TCACGCAA	0.384
ATTCAGCA	0.00168
CCGTGACC	-0.28
CCTTTACG	0.278

Sequence	PBM E-score
AAGACGCT	-0.168
GCGGGTAC	-0.0713
AACTACGA	0.198
ACGCCATA	0.393
TACGTTGA	0.38
CGACCGCA	-0.266
AAGCAAGA	0.0771
ACGTAAAT	0.463
GTACGCGA	0.277
ATTCCCGG	-0.0536
CTGGCGTA	0.138
AGTCGTAT	0.0845
CGTCAGAG	0.429
AGGTATTC	0.0465
ATTTTACG	0.383
AACGTTCA	0.0648
GCACCTGC	-0.202
TTTTAAAA	0.233
AACGTTTC	0.199
ATTACGAA	0.453
CGGACTGC	-0.0639
GGGCGCTA	-0.0254
AGTACGGC	-0.101
GCAAACCA	-0.0509
CTTCCTTC	-0.284

Sequence	PBM E-score
CGTAATAC	0.451
AAAGACGT	0.448
AGACGTCC	0.281
AACTGACT	-0.0679
GTGCCTCA	-0.118
CAGCACCG	-0.198
AAATTACT	0.196
CGTAACAA	0.344
CCTACCGA	-0.168
GGTAAGAC	-0.0543
AGATGACG	0.476
ACTGCGTG	0.131
ATTGGAGA	0.0978
CCGTAGCC	-0.259
AAACGCAT	0.0801
ATGATGTA	0.459
AACTCACA	0.0634
AATGGCGT	0.387
AAAACGTA	0.449
CGGAAGGA	-0.178
AAAACGTG	0.304
CCGTATTC	0.0573
GACCTAGA	0.0106
CGTAATGA	0.461
ACGTCACC	0.489

Sequence	PBM E-score
CGCTGTGC	-0.202
GACGTCTC	0.384
ATGTCAAG	0.187
ACTCGCCT	-0.196
ATGATGAC	0.327
TATTACCA	0.227
CCCACGCC	-0.127
CATGACGA	0.463
CGTAAGAA	0.349
GGTATACA	0.0243
GTCGTAGA	0.166
ACCGTCAG	-0.0341
TCCTAACA	0.0335
GACAATCA	0.00255
CTTCGAAG	-0.208
AGGTGACC	-0.0978
ATTGCGCA	0.251
ACGTGCAA	0.35
ATGATGAG	0.275
CAATGATG	0.381
AGCGCCGC	-0.199
CTTAATGC	0.0192
AATGCCCA	-0.173
ATCGTAAC	0.241
AGTGCGTG	0.152

Sequence	PBM E-score
ATGACGGC	0.285
CATAATAC	0.3
ACCGTATA	0.0367
AGACGCAA	0.258
ACGTACCA	0.444
CCCACTGC	-0.115
TGCTTCCA	-0.067
CATTGCAG	0.0387
GCGTAAGC	0.294
ATCACGTA	0.465
ACCTTCGT	0.0282
CCTTAAAA	0.101
ATACGAAT	0.286
CACGTCCA	0.254
ACCCACGA	-0.0425
ACTTAGCT	-0.211
GCGCGTCA	0.424
GCGTAGAC	0.0511
AGTTGCCC	-0.107
ATGTGACA	0.169
CAATGACC	0.0293
CCGTTATA	0.0635
GACGTAGC	0.436
AACGTCGG	0.182
GTAGATTA	0.269

Sequence	PBM E-score
TACGTATA	0.483
GTGTCAGA	-0.06
GCCCGTAA	0.172
CGTGCGTA	0.382
CGTCACAC	0.437
GAGACCGC	-0.32
AAACATCA	0.189
CGTCCGAC	-0.0238
AGTGTGGG	-0.197
ATAACCAT	0.057
AGCAAAAC	0.0756
GCACAGGC	-0.115
ATAATGAT	0.278
TCCTTGCA	-0.292
TCACTGCA	0.175
ATCCACCG	-0.0573
CTACGCGA	0.167
AGGCCCAT	-0.288
AAACGGGC	-0.131
ACGTAGAG	0.387
TCGGGCAA	-0.0812
GGTAATAA	0.185
ACTCCTAC	0.0364
